Source: PubChem
GLS inh – glutaminase GLS (human) inhibition | O94925 | GLS enzymatic activity, qHTS titration | Potency, µM (doses to about 45.5 µM), actives largely listed as inhibitors | 410,000 tested, 0.21% active | AID 624170
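hKGA; 45 mM KH2PO4 pH 8.2 + 0.02% Tween-20; cpd via pin tool; 1 mM Gln soln; GluOx/HRP/Amplex Red; RT 30 min; fluor. t0 & final.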
G9a inh – G9a (human) methyltransferase inhibition. Potency, µM (top dose mostly 102 µM), hits mostly inhibitors. G9a H3K9 monomethylation, AlphaScreen, 2 h. AID 504332. 350,000 tested, 8.8% active; also: nearly all actives have a fitted effect of over 75% in size
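AlphaScreen detection with an anti-monomethyl H3K9 antibody quantified product after a 2 h room-temperature reaction containing 500 nM biotinylated H3K9 peptide, 20 µM SAM and 20 nM enzyme, which had been preincubated 15 min with compound.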
HP1b chromo inh – HP1-beta chromodomain-methylated histone interaction inhibition; Potency, µM (series often up to 114 µM), hits mostly inhibitors; AlphaScreen HP1-beta / biotin-H3K9me3 peptide binding; P83916; AID 540317; 390,000 tested, 0.56% active; also: nearly all actives have a fitted effect of over 70% in size
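Compound inhibition of the preformed complex between 50 nM HP1-beta and 50 nM biotinylated H3K9me3 peptide was read by AlphaScreen. Buffer was PBS pH 7.4 with 0.01% Tween-20. Incubations ran 30 min at room temperature, with 10 ug/mL donor/acceptor beads.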
BAZ2B block – blocks human BAZ2B; Q9UIF8; AlphaScreen BAZ2B-H3K14Ac peptide displacement; Potency, µM (titrated, usually from 114 µM), hits mostly inhibitors; 360,000 tested, 4.4% active; AID 504333; also: nearly all actives have a fitted effect of over 60% in size
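Complex of BAZ2B and biotin-H3K14Ac (50 nM apiece) forms over 30 min at RT, then faces library compounds up to 110 uM for another 30 min; AlphaScreen beads added, 20 min dark incubation, luminescence read.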
JMJD2A Tudor inh – inhibitors of human JMJD2A Tudor domain. AID 504339. Potency, µM (top dose mostly 114 µM), actives largely listed as inhibitors. AlphaScreen JMJD2A-Tudor / H3K4me3 peptide binding. 390,000 tested, 4.4% active. O75164; also: nearly all actives have a fitted effect of over 50% in size
Target sequence (O75164 whole entry, looked up, the tested form may be a part): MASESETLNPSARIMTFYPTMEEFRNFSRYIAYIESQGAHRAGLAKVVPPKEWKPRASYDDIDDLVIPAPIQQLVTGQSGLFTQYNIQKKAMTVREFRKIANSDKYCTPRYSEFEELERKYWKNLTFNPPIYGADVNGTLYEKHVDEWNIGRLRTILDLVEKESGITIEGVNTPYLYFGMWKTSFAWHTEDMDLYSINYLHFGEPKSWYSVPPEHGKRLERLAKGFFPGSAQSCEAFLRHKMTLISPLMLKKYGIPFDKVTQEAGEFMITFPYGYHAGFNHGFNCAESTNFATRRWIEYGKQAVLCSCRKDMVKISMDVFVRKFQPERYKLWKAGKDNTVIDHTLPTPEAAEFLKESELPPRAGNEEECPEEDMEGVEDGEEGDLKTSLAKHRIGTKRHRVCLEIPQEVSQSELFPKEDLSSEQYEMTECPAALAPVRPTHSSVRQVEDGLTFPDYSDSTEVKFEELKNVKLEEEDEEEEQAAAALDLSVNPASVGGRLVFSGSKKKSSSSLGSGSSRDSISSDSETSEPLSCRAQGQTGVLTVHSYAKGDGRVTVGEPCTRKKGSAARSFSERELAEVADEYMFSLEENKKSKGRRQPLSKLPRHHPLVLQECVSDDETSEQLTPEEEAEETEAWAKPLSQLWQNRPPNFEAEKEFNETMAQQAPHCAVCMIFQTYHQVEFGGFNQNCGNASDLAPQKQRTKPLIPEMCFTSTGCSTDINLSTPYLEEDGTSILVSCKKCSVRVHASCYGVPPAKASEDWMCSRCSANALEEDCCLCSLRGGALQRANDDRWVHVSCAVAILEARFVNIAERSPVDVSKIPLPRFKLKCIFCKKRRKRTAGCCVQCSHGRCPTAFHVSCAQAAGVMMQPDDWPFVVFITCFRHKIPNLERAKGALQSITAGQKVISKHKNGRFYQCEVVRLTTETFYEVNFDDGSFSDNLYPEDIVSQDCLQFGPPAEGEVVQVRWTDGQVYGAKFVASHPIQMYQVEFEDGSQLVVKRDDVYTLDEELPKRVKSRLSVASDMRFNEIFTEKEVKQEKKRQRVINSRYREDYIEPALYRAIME
Hits are given with their value; i = inactive; ? = inconclusive; nt = no result shown; [ ] = another dose, or the depositor's remark. Only some compounds are listed: those with a hit (about 10% of all), similar ones and a draw of the others. Calls follow the shape of the dose curve; as a rule, active = well fitted curve in the direction sought with a large enough effect; inconclusive = small, poorly fitted or top-dose-only effect, or another doubt; inactive = no such curve, though single readings can be large; an effect the other way counts as inactive or inconclusive.

SMILES | GLS inh | G9a inh | HP1b chromo inh | BAZ2B block | JMJD2A Tudor inh
Cc1ccc(C(=O)NCCCN2CCOCC2)cc1S(=O)(=O)N1CCCCC1 | i | i | i | i | i
O=C(Nc1nnc(-c2ccccc2F)s1)C1CCCO1 (stereo not given) | i | ? | i | i | i
O=C(O)C1Cc2ccccc2CN1C(=O)COc1ccc(Cl)cc1Cl (stereo not given) | i | 25µM | i | i | i
O=[N+]([O-])CC(c1ccccc1)c1c[nH]c2ccccc12 (stereo not given) | i | nt | i | nt | i
OCC(O)/C=N/Nc1nc(N2CCCCC2)nc(N2CCCCC2)n1 (stereo not given) | i | 56µM | i | i | i
Cc1ccccc1Cn1c(=O)c2c(nc3n2CCCN3Cc2ccccc2)n(C)c1=O | 11µM | nt | ? | nt | ?
O=C(Nc1ccc(-n2cnnn2)cc1)c1cn2ccccc2n1 | i | i | i | i | i
O=C(NCc1ccc(F)cc1)c1cnc2n(c1=O)CCS2 | i | ? | i | i | i
C=CCOc1cccc(C(=O)N2CCCC(Nc3ccc4c(c3)OCCO4)C2)c1 (stereo not given) | i | ? | i | 45µM | ?
Nc1nc(NCc2ccco2)nc(N2CCCCCC2)c1[N+](=O)[O-] | i | ? | ? | 50µM | 56µM
Cc1ccc2nc3c(c(N)c2c1)CCN3C | i | 8.9µM | 35µM | 79µM | 25µM
N#CCCN(Cc1cccnc1)C(=S)NC(=O)c1ccc(S(=O)(=O)N2CCCC2)cc1 | i | 28.2µM | i | i | i
COc1ccccc1CN1CCNC(=O)C1CC(=O)NCCCN1CCOCC1 (stereo not given) | i | nt | nt | nt | nt
Cc1cccc(OCC(=O)NNC(=O)c2ccc([N+](=O)[O-])cc2)c1 | i | i | i | i | i
CCn1c(CNC(=O)c2ccc(OC)cc2)nnc1SCC(=O)Nc1ccccc1 | i | i | i | i | i
Cc1ccc(NC(=O)CSc2nc(=O)n(CCCN(C)C)c3c2CCC3)cc1F | i | i | i | i | i
Cc1cc(-c2n[nH]c(=S)n2Cc2ccco2)n(C)n1 | i | 8.91µM | i | i | 20µM
CSc1nc(NCCOC(C)=O)c(C#N)c(-c2ccc(C(C)(C)C)cc2)n1 | i | i | i | i | i
CCOC(=O)c1sc(NCc2ccco2)c(-c2nc3ccccc3s2)c1N | i | i | i | i | ?
COc1cnc(-c2ccccn2)nc1Oc1cccc(Cl)c1 | i | i[12.7 µM] | i | 44.7µM | i
Nc1ncccc1OCc1cccc(C(F)(F)F)c1 | i | i | i | ? | i
Cc1cccc(Cn2cc3c(=O)n(Cc4cccc(F)c4)nc-3c3ccccc32)c1 | i | i | ? | i | ?
Cc1ccc(CNCc2ccccc2)s1 | i | i | i | i | i
Cc1ccc(S(=O)(=O)NNC(=O)c2sc(=S)n(C)c2C)cc1 | i | ? | i | i | 3.55µM
O=[N+]([O-])c1ccc(S(=O)(=O)CC(CN2CCCCC2)N2CCCCC2)cc1 (stereo not given) | i | 35µM | i | i | i
SMILES | GLS inh | G9a inh | HP1b chromo inh | BAZ2B block | JMJD2A Tudor inh
COc1cc(C(=O)Nc2c(C(=O)O)[nH]c3ccccc23)cc(OC)c1OC | i | 16µM | i | i | i
Cc1cc(C)c2[nH]c(C(=O)Nc3ccc(F)cc3Br)cc2c1 | i | 50µM | i | i | i
CCCn1nc(NC(=O)c2ccco2)c2cc3cc(C)ccc3nc21 | i | 22µM | i | i | i
O=[N+]([O-])c1ccc(S(=O)(=O)CC(CN2CCOCC2)N2CCOCC2)cc1 (stereo not given) | i | 56µM | i | i | i
COc1cc(OC)c(NS(=O)(=O)c2coc(C(N)=O)c2)cc1Cl | i | 71µM | i | i | i
CC1CCN(CCOCCOc2ccccc2-c2ccccc2)CC1 | i | 28µM | ? | ? | 3.2µM
COc1cnc(-c2ccccn2)nc1N(C)C | i | i | i | 4.47µM | 22.4µM
CC(=O)C1=C(O)C(=O)N(c2ccc(S(=O)(=O)Nc3nccs3)cc2)C1c1ccc([N+](=O)[O-])cc1 (stereo not given) | i | 79µM | i | ? | i
